Most compounds without a hit are left out; they make up all but 18% or so of the library.
HepG2 viability = HepG2 cytotoxicity, counter-screen for TGF-b inhibitors; HepG2 CAGA-GFP viability, ATP luminescence, 18 h; Potency, µM (highest dose often 46.1 µM), without a hit: at the highest dose activity change, negative = cytotoxicity, hits mostly cytotoxic; 410,000 tested, 0.76% active; further: potency means the concentration at half of the fitted maximal effect
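HepG2 CAGA-GFP cells (1000/well, DMEM with 1% FBS) received compound, then TGF-beta at 500 pg/mL final, and were incubated 18 hours at 37 degrees C. Viability was read by CellTiter-Glo luminescence. Media-only wells were set as complete cell-killing and DMSO as no toxicity.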
TDP1 cell CPT = DT40-hTDP1 cell growth loss with CPT; 420,000 tested, 12% active; Potency, µM (highest dose often 46.2 µM), for the others: at the top dose activity change, negative = growth inhibition, most hits filed as inhibitors; chicken DT40 Tdp1-/-;hTDP1 cells + 20 nM CPT, ATP luminescence, 48 h; further: potency means the concentration at half of the fitted maximal effect; on the % scale 0 is the no-effect control and ±100 the full control effect; nearly all actives have a fitted effect of over 55% in size
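Chicken DT40 Tdp1-/- cells complemented with human TDP1, 400 cells/well, exposed to compounds plus 20 nM camptothecin for at least 48 h at 37 C; viability read as ATP content by CellTiter-Glo luminescence.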
TDP1 block = blocks human tyrosyl-DNA phosphodiesterase 1; Q9NUW8; recombinant TDP1, AlphaScreen DNA substrate cleavage; Potency, µM (top dose mostly 130 µM), for inactives: at the top dose activity change, negative = inhibition, hits mostly inhibitors; 350,000 tested, 0.28% active; AID 485290; further: potency means the concentration at half of the fitted maximal effect; on the % scale 0 is the no-effect control and ±100 the full control effect; nearly all actives have a fitted effect of over 40% in size
Target sequence (Q9NUW8 whole entry, looked up): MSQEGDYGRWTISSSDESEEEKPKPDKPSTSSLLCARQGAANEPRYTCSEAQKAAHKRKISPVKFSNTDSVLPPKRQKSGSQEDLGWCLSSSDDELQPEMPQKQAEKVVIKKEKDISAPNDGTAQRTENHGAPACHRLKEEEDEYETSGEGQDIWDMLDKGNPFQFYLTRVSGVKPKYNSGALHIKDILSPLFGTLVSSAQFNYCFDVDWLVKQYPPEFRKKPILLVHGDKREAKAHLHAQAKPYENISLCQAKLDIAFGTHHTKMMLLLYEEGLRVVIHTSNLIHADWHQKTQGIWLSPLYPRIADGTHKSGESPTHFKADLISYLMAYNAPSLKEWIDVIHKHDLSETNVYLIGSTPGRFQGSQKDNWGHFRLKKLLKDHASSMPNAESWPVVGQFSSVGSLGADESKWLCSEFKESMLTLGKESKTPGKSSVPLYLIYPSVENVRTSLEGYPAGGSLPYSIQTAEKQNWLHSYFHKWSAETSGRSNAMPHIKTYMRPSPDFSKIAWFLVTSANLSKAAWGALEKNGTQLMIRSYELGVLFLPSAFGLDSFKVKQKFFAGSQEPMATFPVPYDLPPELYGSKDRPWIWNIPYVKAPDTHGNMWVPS
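E. coli-derived human Tdp1, 1 nM final. Cpd preinc 15 min RT; substrate 15 nM final, 5 min RT; AS bead mix 10 ug/ml final, 10 min RT. Signal loss = tyrosine-FITC cleavage. No-enzyme wells = max signal.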
IL-1B inflam inh = inflammasome signaling inhibition, IL-1 beta readout; THP-1 LPS/ATP IL-1B secretion, AlphaLISA, 16 h; active compounds read low; activity change, % at 57.5 µM; 360,000 tested, 4.7% active; AID 743279; in the data active means activity change below about -50%; inconclusive means mostly about -30% to -49%; further: on the % scale 0 is the no-effect control and ±100 the full control effect
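THP-1 cells pretreated 1 hr with compounds (up to 57.5 uM final), then stimulated with LPS (250 ng/mL final) plus ATP (1.25 mM final); secreted IL-1B measured by AlphaLISA after 16 hr, decreased signal indicating inhibition.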
TGFb inhibitor = blocks TGF-b signaling. AID 588855. HepG2 CAGA-GFP TGF-b/SMAD3 reporter, GFP fluorescence, 18 h; TGF-beta stimulated, 500 pg/mL final. Potency, µM (doses to about 46.1 µM), without a hit: at the top dose activity, negative = inhibition, hits mostly inhibitors. 410,000 tested, 1.2% active; further: potency means the concentration at half of the fitted maximal effect; on the % scale 0 is the no-effect control and ±100 the full control effect; nearly all actives have a fitted effect of over 65% in size
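HEPG2 CAGA-GFP reporter cells (1000/well, DMEM with 1% FBS) received compounds, then recombinant TGF-beta at 500 pg/mL final for 18 hours at 37 degrees C. Per-cell GFP summed per well was normalised to unstimulated and stimulated DMSO controls before curve fitting.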
DT40 TDP1 no CPT = qHTS for Inhibitors of human tyrosyl-DNA phosphodiesterase 1 (TDP1): qHTS in cells in absence of CPT. DT40 Tdp1-/- hTDP1 cells, no CPT, ATP luminescence, 48 h. Potency, µM (highest dose often 46.2 µM), without a hit: top-dose activity change, negative = growth inhibition, actives largely listed as inhibitors. 420,000 tested, 15% active. AID 686978, 2013; further: potency means the concentration at half of the fitted maximal effect; on the % scale 0 is the no-effect control and ±100 the full control effect; nearly all actives have a fitted effect of over 55% in size
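No-CPT arm: Tdp1-/-;hTDP1 DT40 cells (400/well) plus compounds, incubated ≥48 hr at 37 °C. Readout CellTiter-Glo luminescence.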
* marks the source's active call; other numbers are inactive results; i = inactive; ? = inconclusive; . = not tested or not shown; [ ] = another dose, or the depositor's remark. Unless noted, the call rests on the fitted dose curve; in most records, active means well fitted curve in the direction sought with a large enough effect; inconclusive means small, poorly fitted or top-dose-only effect, or another doubt; inactive means no such curve, though single readings can be large; an effect the other way counts as inactive or inconclusive.

SMILES | HepG2 viability | TDP1 cell CPT | TDP1 block | IL-1B inflam inh | TGFb inhibitor | DT40 TDP1 no CPT
COc1cc(O)ccc1CN1CCc2nnc(C(C)NC(=O)c3cc(F)ccc3F)n2CC1 (stereo unspecified) | . | 5% | . | . | . | 2%
COCCNC(=O)c1cc2c(c(-c3cccc(C#CC(C)(C)O)c3)n1)[C@@H](CCO)N(S(=O)C(C)(C)C)C2 (stereo partly specified) | -6% | -24% | . | 28 | 2% | -5%
CC1CCC(NC(=O)CN2C(=O)c3ccccc3S2(=O)=O)CC1 (stereo unspecified) | 6% | 2% | 1% | -9 | 4% | 3%
Cc1ccc(C(C)C)c(OCCCn2ccnc2C)c1 | 8% | 16µM* | . | -16 | -14% | 29µM*
CCOc1ccc(C(C)=O)cc1CSc1nnc(-c2cccs2)n1CC1CCCO1 (stereo unspecified) | -13% | ? | 2% | ? | 33% | 18µM*
COc1ccc(C(=O)CCC(=O)Nc2cc(Cl)c(O)c(Cl)c2)cc1 | -1% | 31% | . | 0 | -5% | -10%
COc1ccc(/C=C/C(=O)Nc2nc3n(n2)C(c2ccccc2)C=C(c2ccc(Cl)cc2)N3)cc1 (stereo unspecified) | -14% | ? | . | . | -5% | ?
CCOC(=O)N1CCC(Nc2c(Nc3ccc(F)cc3)c(=O)c2=O)CC1 | -6% | -18% | 5% | 31 | -12% | -11%
COc1ccccc1-c1nnc2sc(COc3ccc(Cl)cc3Cl)nn12 | -4% | ? | 4% | -76* | 9% | ?
Cc1c(F)cccc1NC(=O)c1ccc2c(c1)CCN2S(C)(=O)=O | -59% | -3% | . | -10 | -7% | -21%
CCN1CCn2c3c(c4cc(Cl)ccc42)CCCC31 (stereo unspecified) | -18% | ? | 7% | -10 | 19% | ?
COCCN1CCn2c(nc3cc(NC(C)=O)ccc32)C1 | 4% | 10% | . | 15 | -4% | 8%
CN(CC(=O)Nc1ccc(Cl)c(C(F)(F)F)c1)C(=O)/C=C/c1ccco1 | -13% | 18µM* | -3% | i | -22% | 18µM*
COc1cc(NC(=O)COc2cc(O)c3c(c2)OC(C)(C)CC3=O)cc(OC)c1OC | -36% | 0.46µM* | . | -3 | -26% | 0.26µM*
COc1ccc(C(=O)NC(=S)NC(C)(C)C)cc1Br | -45% | ? | 8% | -27 | ? | 23µM*
COC(=O)c1c(NC(=S)NN2CCN(C)CC2)sc2c1CCC(C)C2 (stereo unspecified) | -40% | ? | 7% | -69* | ? | ?
O=C(CSc1nnnn1-c1cccc2c1CCCC2)N1CCCC1 | 5% | 16µM* | 1%[56.1 µM] | 24 | -15% | 23µM*
CCCOC(=O)c1ccc(Oc2coc3c(CN(CC)CC)c(O)ccc3c2=O)cc1 | -35% | -7% | 1% | -5 | 0% | ?
O=C(NNc1ncccc1-n1cccc1)c1ccc(Cl)cc1 | -15% | ? | -1% | -20 | 5% | 7.3µM*
Cc1ccc(NC(=O)C2CCN(S(=O)(=O)c3cccs3)CC2)cc1 | -9% | ? | -6% | -26 | 3% | ?
O=C(O)c1ccc(S(=O)(=O)N2CCSCC2)cc1 | 13% | -2% | . | 3 | 4% | 1%
CCC(=O)NC(c1cc(Cl)c2cccnc2c1O)c1cccn1C (stereo unspecified) | . | . | 2% | . | . | .
COC(=O)[C@H](CCSC)NC(=O)C/C=C\[C@@H](C)[C@@H](CO)OC | . | . | 4%[21 µM] | . | . | .
Cc1ccc(CN(C)c2nc(-c3cccnc3)nc3ccccc23)o1 | -6% | ? | 8% | -28 | 1% | 16µM*
O=C(CCc1ccccc1)NC1(Cc2ccccc2)CCN(CCCc2ccccc2)C1=O (stereo unspecified) | -23% | 16µM* | -4% | -15 | 13µM* | 8.2µM*
SMILES | HepG2 viability | TDP1 cell CPT | TDP1 block | IL-1B inflam inh | TGFb inhibitor | DT40 TDP1 no CPT
O=C1C2CC=CCC2C(=O)N1c1ccc(N2CCN(c3ccccn3)CC2)c([N+](=O)[O-])c1 (stereo unspecified) | -124% | ? | 3% | 6 | -23% | 16µM*
Cc1cc(C)cc(NC(=O)c2ccc(S(=O)(=O)C(F)F)cc2)c1 | 4% | 3% | 2% | -87* | -8% | ?
COCc1cccc(-c2csc(C(C)(O)c3cccc(OC)c3)n2)c1 (stereo unspecified) | -25% | 13µM* | . | 4 | 6% | ?
COc1ccccc1Cc1c(-c2ccc(C)cc2)nc2c(C)cc(Br)cn12 | -17% | 21µM* | . | 42 | ? | 21µM*
CCCC1=[N+](CC(=O)c2ccccc2)CCn2c(C)ccc21 | 2% | 2.9µM* | 6% | ? | -8% | 2.1µM*
COc1ccc(Nc2ncc(C(=O)N3CCN(Cc4ccccc4)CC3)c3ccccc23)cc1 | 1% | 18µM* | 8% | -97* | ? | ?
CN(CC(=O)Nc1ccc(N2CCOCC2)cc1)C(=O)CSc1ccc(F)cc1 | -19% | -24% | . | 0 | -5% | -24%
Cc1ccc2nc(SCC(=O)c3c(C)[nH]c4ccccc34)[nH]c2c1 | -8% | 23µM* | 1% | ? | -9% | 18µM*
COC(=O)[C@]12CCCCC=C1N(Cc1ccc3c(c1)OCO3)C(=O)[C@H](CC(=O)NCCCN1CCCC1=O)C2 | . | ? | . | 0 | . | ?
COC(=O)c1ccc(CN(C(=O)N2CCN(C)CC2)S(=O)(=O)c2ccc(C)cc2)cc1 | -8% | 9% | 2% | -13 | 26% | 12%
NCC1CCN(c2nc3ccccc3c3c2CCCC3)CC1 | 13µM* | 21µM* | . | -95* | ? | 12µM*
CCNc1nc(NC(C)CC)nc(Oc2ccc(OCC)nn2)n1 (stereo unspecified) | 1% | 10µM* | 6% | 68 | 24% | 9.2µM*
Cc1cc(C)c2cc(C#N)c(NCCCN)nc2c1 | . | ? | . | 0 | . | 21µM*
CC(C)[C@H](NC(=O)N1CC(=O)Nc2ccccc21)C(=O)N[C@@H](Cc1ccccc1)C(=O)O | -18% | 15% | . | 7 | 0% | 0%
CCn1c2ccccc2c2nnc(SCC(=O)N3CC(C)OC(C)C3)nc21 (stereo unspecified) | -20% | ? | 7% | 22 | 0% | 16µM*

Source: PubChem
